Laboratory results published in the supplement of paper PMC6555819.

Tests used:
Experiment in all cases: PBM binding z-score (relative to random genomic background probes); higher = stronger binding; sequences stand for … in GC…GCGATTGACAGCGTAGAATGAAGG
[1] = test system: FXR:RXRa (NR concentration 270 nM, RXRa partner concentration 90 nM)
Method in brief: (§1)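 The probes on custom Agilent 4×180K protein-binding microarrays were double-stranded, with 34-nt variable regions bearing direct-repeat seeds, single-nucleotide variants, half-site ablations and random human genomic background sequences. Incubation lasted 1 h with ligand-free nuclear receptor dimers in PBS pH 7.4, 2% milk, 0.02% Triton X-100, 1 mM DTT, 0.2 mg/mL BSA and 0.4 mg/ml salmon testes DNA. Antibodies against each partner (one per run) detected bound dimers, and fluorescence scans were regression-normalized. Binding z-scores take the random background probes as reference.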

[2] = test system: LXRa:RXRa (NR concentration 270 nM, RXRa partner concentration 90 nM)
Method in brief: as §1

[3] = test system: LXRa homodimer (NR concentration 270 nM)
Method in brief: as §1

[4] = test system: LXRb:RXRa (NR concentration 270 nM, RXRa partner concentration 90 nM)
Method in brief: as §1

[5] = test system: LXRb homodimer (NR concentration 270 nM)
Method in brief: as §1

[6] = test system: PPARa:RXRa (NR concentration 270 nM, RXRa partner concentration 90 nM)
Method in brief: as §1

[7] = test system: PPARg:RXRa (NR concentration 180 nM, RXRa partner concentration 90 nM)
Method in brief: as §1

[8] = test system: PPARg:RXRa 270nM:90nM, anti-RXR (NR concentration 270 nM, RXRa partner concentration 90 nM)
Method in brief: as §1

[9] = test system: PPARg:RXRa 30nM:10nM, anti-RXR (NR concentration 30 nM, RXRa partner concentration 10 nM)
Method in brief: as §1

[10] = test system: PPARg:RXRa 90nM:30nM, anti-RXR (NR concentration 90 nM, RXRa partner concentration 30 nM)
Method in brief: as §1

Sequence: CGTCCAAGGTCAAGGCCAGTGAAAGAGACTCGAA
- PBM binding z-score [1]: 7.2
- PBM binding z-score [2]: 5.21
- PBM binding z-score [3]: 0.208
- PBM binding z-score [4]: 3.73
- PBM binding z-score [5]: 0.00439
- PBM binding z-score [6]: 5.55
- PBM binding z-score [7]: 4.75
- PBM binding z-score [8]: 5.05
- PBM binding z-score [9]: 1.48
- PBM binding z-score [10]: 3.69

Sequence: CGAACTAGGTCAAGGACGGTGAATCTCCGCACGC
- PBM binding z-score [1]: 3.32
- PBM binding z-score [2]: 2.02
- PBM binding z-score [3]: 0.122
- PBM binding z-score [4]: 1.29
- PBM binding z-score [5]: -0.582
- PBM binding z-score [6]: 4.44
- PBM binding z-score [7]: 6.87
- PBM binding z-score [8]: 6.24
- PBM binding z-score [9]: 3.95
- PBM binding z-score [10]: 5.89

Sequence: AGTCAAAGTTCAGGACGAGTTAACGTAAAGCACG
- PBM binding z-score [1]: 3.79
- PBM binding z-score [2]: 3.99
- PBM binding z-score [3]: 1.02
- PBM binding z-score [4]: 1.9
- PBM binding z-score [5]: 0.173
- PBM binding z-score [6]: 3.38
- PBM binding z-score [7]: 4.32
- PBM binding z-score [8]: 4.63
- PBM binding z-score [9]: 2.21
- PBM binding z-score [10]: 4.17

Sequence: ATCTCTAGATAACCAAGTTCAGTGAATGCCGAAC
- PBM binding z-score [1]: 0.0637
- PBM binding z-score [2]: 0.348
- PBM binding z-score [3]: 0.591
- PBM binding z-score [4]: 0.348
- PBM binding z-score [5]: 0.0515
- PBM binding z-score [6]: -0.00769
- PBM binding z-score [7]: 0.236
- PBM binding z-score [8]: -0.141
- PBM binding z-score [9]: 0.124
- PBM binding z-score [10]: -0.0247

Sequence: TCATATAGGTAATACAGCTGAAAGTCGGCATCTA
- PBM binding z-score [1]: 0.752
- PBM binding z-score [2]: 0.674
- PBM binding z-score [3]: -0.0282
- PBM binding z-score [4]: 0.475
- PBM binding z-score [5]: 0.431
- PBM binding z-score [6]: 1.14
- PBM binding z-score [7]: 0.839
- PBM binding z-score [8]: 2.26
- PBM binding z-score [9]: 3.95
- PBM binding z-score [10]: 3.15

Sequence: ATATTTAGGTTAGCTGGGGTCATTCAGACTAGGC
- PBM binding z-score [1]: 4.36
- PBM binding z-score [2]: 5.53
- PBM binding z-score [3]: 3.69
- PBM binding z-score [4]: 4.89
- PBM binding z-score [5]: 2.59
- PBM binding z-score [6]: 4.96
- PBM binding z-score [7]: 4.2
- PBM binding z-score [8]: 4.63
- PBM binding z-score [9]: 1.88
- PBM binding z-score [10]: 3.88

Sequence: TAGCCTAGGTCAGATCGGGCCAGTTTACGCTATA
- PBM binding z-score [1]: 2.08
- PBM binding z-score [2]: 0.989
- PBM binding z-score [3]: -0.49
- PBM binding z-score [4]: 0.503
- PBM binding z-score [5]: -0.465
- PBM binding z-score [6]: 1.74
- PBM binding z-score [7]: 0.188
- PBM binding z-score [8]: 0.541
- PBM binding z-score [9]: -0.568
- PBM binding z-score [10]: -0.123

Sequence: CCGACTGGGGTAGAAAGGTTACCATACCATCCGG
- PBM binding z-score [1]: 0.17
- PBM binding z-score [2]: 0.786
- PBM binding z-score [3]: -0.133
- PBM binding z-score [4]: 1.06
- PBM binding z-score [5]: -1.02
- PBM binding z-score [6]: 2.58
- PBM binding z-score [7]: 2.04
- PBM binding z-score [8]: 3.63
- PBM binding z-score [9]: 1.08
- PBM binding z-score [10]: 3.32

Sequence: CCGACTGGGGCAAGGTTACCACAACGCACAGCCA
- PBM binding z-score [1]: 0.0767
- PBM binding z-score [2]: 0.351
- PBM binding z-score [3]: -0.32
- PBM binding z-score [4]: 0.671
- PBM binding z-score [5]: -1.11
- PBM binding z-score [6]: 1.98
- PBM binding z-score [7]: 2.91
- PBM binding z-score [8]: 3.54
- PBM binding z-score [9]: 1.2
- PBM binding z-score [10]: 2.55

Sequence: ACAGACAGGTGAGTGTAGGTAACTCAGCTGGACG
- PBM binding z-score [1]: 0.257
- PBM binding z-score [2]: -0.0272
- PBM binding z-score [3]: -0.446
- PBM binding z-score [4]: -0.538
- PBM binding z-score [5]: -0.878
- PBM binding z-score [6]: 0.215
- PBM binding z-score [7]: 0.458
- PBM binding z-score [8]: 0.248
- PBM binding z-score [9]: -0.279
- PBM binding z-score [10]: -0.0696

Sequence: CCTACTGGGCCATTCAGAGGTCTTTGATCATATG
- PBM binding z-score [1]: -0.281
- PBM binding z-score [2]: -0.261
- PBM binding z-score [3]: -0.37
- PBM binding z-score [4]: -0.49
- PBM binding z-score [5]: -0.94
- PBM binding z-score [6]: 0.481
- PBM binding z-score [7]: 0.251
- PBM binding z-score [8]: 0.437
- PBM binding z-score [9]: -0.397
- PBM binding z-score [10]: -0.188

Sequence: GCTAGTTGGTCAGTAAAAGGTCACACAGCGGTCG
- PBM binding z-score [1]: 3.2
- PBM binding z-score [2]: 4.47
- PBM binding z-score [3]: 4.65
- PBM binding z-score [4]: 4.17
- PBM binding z-score [5]: 0.715
- PBM binding z-score [6]: 4.62
- PBM binding z-score [7]: 2.84
- PBM binding z-score [8]: 4.58
- PBM binding z-score [9]: 2.15
- PBM binding z-score [10]: 4.37

Sequence: TCTTGTAGATCAGGAGGTTAAGAAAGCTGGCCAA
- PBM binding z-score [1]: 0.046
- PBM binding z-score [2]: 0.738
- PBM binding z-score [3]: 0.262
- PBM binding z-score [4]: 0.752
- PBM binding z-score [5]: -0.475
- PBM binding z-score [6]: 1.46
- PBM binding z-score [7]: -0.25
- PBM binding z-score [8]: 1.8
- PBM binding z-score [9]: 2.55
- PBM binding z-score [10]: 2.11

Sequence: CCTAGTTGGTCAAGGTCGCACACGCTATAGGTAC
- PBM binding z-score [1]: 1.28
- PBM binding z-score [2]: 0.906
- PBM binding z-score [3]: 0.275
- PBM binding z-score [4]: 1.18
- PBM binding z-score [5]: -0.0478
- PBM binding z-score [6]: 1.68
- PBM binding z-score [7]: 1.15
- PBM binding z-score [8]: 1.37
- PBM binding z-score [9]: 0.0592
- PBM binding z-score [10]: 0.958

Sequence: CCTAGTTGGTCAGGAGGTCAGACACCGGATATGA
- PBM binding z-score [1]: 2.18
- PBM binding z-score [2]: 2.3
- PBM binding z-score [3]: 0.868
- PBM binding z-score [4]: 2.16
- PBM binding z-score [5]: 0.128
- PBM binding z-score [6]: 3.04
- PBM binding z-score [7]: 2.05
- PBM binding z-score [8]: 2.35
- PBM binding z-score [9]: 0.691
- PBM binding z-score [10]: 1.69

Sequence: CCTAGTTCGTCAAGGTCACACACGCTATAGGTAC
- PBM binding z-score [1]: 4.55
- PBM binding z-score [2]: 3.92
- PBM binding z-score [3]: 2.75
- PBM binding z-score [4]: 4.06
- PBM binding z-score [5]: 1.33
- PBM binding z-score [6]: 4.36
- PBM binding z-score [7]: 2.52
- PBM binding z-score [8]: 3.46
- PBM binding z-score [9]: 0.804
- PBM binding z-score [10]: 2.23

Sequence: CAAACTAGTTCAAAGGTCAAAGTCGAGCCAACCA
- PBM binding z-score [1]: 7.5
- PBM binding z-score [2]: 6.94
- PBM binding z-score [3]: 5.57
- PBM binding z-score [4]: 6.5
- PBM binding z-score [5]: 2.97
- PBM binding z-score [6]: 7.02
- PBM binding z-score [7]: 11
- PBM binding z-score [8]: 9.72
- PBM binding z-score [9]: 11.8
- PBM binding z-score [10]: 11.7

Sequence: AGAATGAGGTTATTAAGATCAGGGACTTGCGGTC
- PBM binding z-score [1]: 1.59
- PBM binding z-score [2]: 1.49
- PBM binding z-score [3]: 0.193
- PBM binding z-score [4]: 1.13
- PBM binding z-score [5]: 0.02
- PBM binding z-score [6]: 2.5
- PBM binding z-score [7]: 1.59
- PBM binding z-score [8]: 1.87
- PBM binding z-score [9]: 0.187
- PBM binding z-score [10]: 1.08

Sequence: GCTTACGGGTCAAAGTTTATAGCATGAATAGAAT
- PBM binding z-score [1]: 6.86
- PBM binding z-score [2]: 4.62
- PBM binding z-score [3]: 0.38
- PBM binding z-score [4]: 4.67
- PBM binding z-score [5]: 0.532
- PBM binding z-score [6]: 6.2
- PBM binding z-score [7]: 9.24
- PBM binding z-score [8]: 8.11
- PBM binding z-score [9]: 7.16
- PBM binding z-score [10]: 8.84

Sequence: CCTAGAAGGCCAGGGTCACTCAAGCATTTCGCTT
- PBM binding z-score [1]: 2.51
- PBM binding z-score [2]: 1.79
- PBM binding z-score [3]: -0.266
- PBM binding z-score [4]: 2.02
- PBM binding z-score [5]: -0.312
- PBM binding z-score [6]: 3.12
- PBM binding z-score [7]: 0.628
- PBM binding z-score [8]: 1.35
- PBM binding z-score [9]: -0.294
- PBM binding z-score [10]: 0.786

Sequence: GCTTGTAGATCAAGGTGAAGAAAGACTAAGCTAA
- PBM binding z-score [1]: -0.249
- PBM binding z-score [2]: -0.317
- PBM binding z-score [3]: -0.489
- PBM binding z-score [4]: -0.225
- PBM binding z-score [5]: -0.819
- PBM binding z-score [6]: 0.597
- PBM binding z-score [7]: 0.122
- PBM binding z-score [8]: 0.939
- PBM binding z-score [9]: 0.103
- PBM binding z-score [10]: 0.281

Sequence: ACAGACAGGTGAGTTAAGGTAACTCAGCTGGACG
- PBM binding z-score [1]: 0.488
- PBM binding z-score [2]: -0.196
- PBM binding z-score [3]: -0.499
- PBM binding z-score [4]: -0.279
- PBM binding z-score [5]: -0.347
- PBM binding z-score [6]: 0.226
- PBM binding z-score [7]: 0.637
- PBM binding z-score [8]: 0.279
- PBM binding z-score [9]: 0.254
- PBM binding z-score [10]: 0.0651

Sequence: TCTCGGAGGACACGAAGGTCAGAGCATTCCAGAG
- PBM binding z-score [1]: 1.29
- PBM binding z-score [2]: 0.948
- PBM binding z-score [3]: 0.206
- PBM binding z-score [4]: 0.97
- PBM binding z-score [5]: -0.998
- PBM binding z-score [6]: 1.88
- PBM binding z-score [7]: 0.742
- PBM binding z-score [8]: 1.63
- PBM binding z-score [9]: 2.05
- PBM binding z-score [10]: 1.74
